About 280 (8.5%) of roughly 3,300 compounds were called active. The list comes from a sample in which actives are over-represented; it also holds similar structures and randomly drawn compounds. Values without a mark were called inactive.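 The calls were made as follows: active = mean growth inhibition over the two runs of 50% or more; inactive = mean growth inhibition under 50%.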

This assay is described as follows: A549 NSCLC cell proliferation inhibitors – ATP luminescence, human non-small cell lung line, primary screen (AID 371).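 Also: compound exposure lasted 72 h before the ATP read; 0% = untreated cell signal and 100% = no luminescence left.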 As to conditions: at 10 µM, stronger effect = higher value.
Regarding `CC1(C)CC(=O)C2=C(C1)OC(N)=C(C#N)C2C1C=CCCC1` (configuration not stated), the growth inhibition is 5.77%.

On to `O=C(NCCN1CCOCC1)c1cc2n(n1)C(C(F)(F)F)CC(c1ccc(F)cc1)N2` (configuration not stated), for which the growth inhibition was 2.7%.

On to `CCc1cccc(CC)c1N(COC)C(=O)Cn1nnc2ccccc21`, for which the growth inhibition was -7.86%.

On to `CC1(C)Cc2c(C#N)c(NCCN3CCOCC3)nc(-c3ccco3)c2CO1`, for which the growth inhibition is 3.05%.

With `CCOC(=O)c1[nH]c2cc3c(cc2c1NC(=O)CN1CC(C)CC(C)C1)OCO3` (configuration not stated), the growth inhibition is 6.05%.

As for `Cc1nnc(N2CCCCC2)c2ccccc12`, the growth inhibition was 8.14%.

`CCOP(=O)(c1ccccc1)c1nc(-c2ccc(F)cc2)oc1N1CCCCC1` (configuration not stated): the growth inhibition is 35.1%.

On to `CCN(CC)c1nc(N2CCOCC2)c(C#N)c2c1CN(C)CC2`, for which the growth inhibition is 11.1%.

As for `Nc1nc(F)nc2c1ncn2[C@@H]1O[C@H](CO)[C@@H](O)[C@@H]1O`, the growth inhibition is 73.1% (active).

Consider `CCCCc1[nH]c(=O)c(C#N)c2c1CSC(C)(C)C2`, for which the growth inhibition is 7.58%.

Regarding `CCN(CC)CCNc1ncnc2c1[nH]c1ccc(OC)cc12`, the growth inhibition was 42.2%.

As to `COc1ccc2c(c1)C1(C)CC(C)(C)N2C(=O)N1c1ccccc1` (configuration not stated), the growth inhibition is 38.5%.

As to `N#CC1=C(N)NC(SCc2ccc(Cl)cc2)=C(C#N)C12CCCCC2`, the growth inhibition was 91% (active).

In the case of `O=C(O)CCCC(=O)Nc1ccn(-c2ccccc2)n1`, the growth inhibition was -9.55%.

Turning to `Cc1cc(=O)[nH]c(COc2ccccc2)n1`, the growth inhibition is 6.76%.

As for `CN1CCN(CCC(=O)N2c3ccccc3Sc3ccc(Cl)cc32)CC1`, the growth inhibition was 13.4%.

Take `CCSc1nnc(NC(=O)NC(CC)(C(F)(F)F)C(F)(F)F)s1`: the growth inhibition was 82.1% (active).

For the compound `Cc1cc(C)nc(N(C#N)CN2C(=O)c3ccccc3C2=O)n1`, the growth inhibition was -0.78%.

Turning to `Cn1c(=O)c2c(nc(NCc3ccco3)n2Cc2ccccc2Cl)n(C)c1=O`, the growth inhibition was 2.6%.

Turning to `N#CC1=C(N)C(C#N)(C#N)[C@H](c2ccncc2)[C@H]2CN(C(=O)OCc3ccccc3)CC=C12`, the growth inhibition was 57.7% (active).

In the case of `CNC(=O)c1cc2ccccc2o1`, the growth inhibition was -3.18%.

Regarding `CC1(C)Cc2c(C#N)c(NCC3CCCO3)nc(-c3ccco3)c2CO1` (configuration not stated), the growth inhibition was 11%.

Take `Fc1ccc2[nH]c3c(N4CCSCC4)ncnc3c2c1`: the growth inhibition was 59.6% (active).

As to `COc1cc2nc(-c3ccccc3)nc(N3CCCC3)c2cc1OC`, the growth inhibition was 2.86%.

Consider `COc1ccc(C(=O)c2ccc(N3CCOCC3)cc2)c(OC)c1`, for which the growth inhibition was 44.9%.

For the compound `Cc1ccc(-n2ncc3c(N4CCN(c5ccccc5)CC4)ncnc32)c(C)c1`, the growth inhibition was 32.8%.

For `Cc1ccccc1OCC(O)Cn1c(N2CCN(c3ccccc3)CC2)nc2c1c(=O)[nH]c(=O)n2C` (configuration not stated), the growth inhibition was 3.03%.

The values are drawn from PubChem BioAssay AID371 (SRMLSC, 2006).
